# Data reported in PubChem BioAssay AID920 (The Scripps Research Institute Molecular Screening Center, 2007).
# Hit rate of the full screen: of about 200,000 compounds, about 700 (0.35%) were called active.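 Rule for the calls: active = inhibition above a set limit, the mean inhibition across all tested compounds plus 3 SD (cut at about 34% in these data); inactive = the rest.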 Shown is part of a subset that was picked to be rich in actives.
# Assay: blockers of IFN-gamma driven STAT1 reporter – cell-based, HTS, luciferase reporter, primary screen (AID 920);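 note: 0% = IFN-gamma with DMSO and 100% = IFN-gamma with 300 µM nifuroxazide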
# Conditions: NIH 3T3 STAT1-luciferase reporter, luminescence, at 5.5 µM, active compounds read high
row,SMILES,inhibition
1,COc1ccc2c(CC(=O)OCC(=O)Nc3ccccc3[N+](=O)[O-])coc2c1,0.3% (inactive)
2,Cc1nc2ccc(NC(=S)N3CCC(C)CC3)cc2nc1C,-19.9% (inactive)
3,COc1ccc(C2c3c(C)nn(-c4ccccc4)c3NC(=O)N2c2ccccc2)cc1 (configuration not stated),-3.45% (inactive)
4,CN(c1ccc2nc3ccccc3c(=O)n2n1)C1CCCCC1,90.1% (active)
5,Cc1ccsc1C(=O)OCC(=O)c1cc2ccccc2o1,-6.53% (inactive)
6,Cc1cccc(NS(=O)(=O)c2ccc(C)c(C(N)=O)c2)c1,14% (inactive)
7,C=CCn1c(C)cc(C2=NNC(=NCC)SC2)c1C,94.7% (active)
8,COc1ccc(OCc2cccc(C(=O)N3CCCC3)c2)cc1,17.5% (inactive)
9,c1ccc(C2CNCc3c2ccc2ccccc32)cc1 (configuration not stated),14.8% (inactive)
10,O=C(c1cn(-c2ccccc2)nc1-c1cc2ccccc2oc1=O)N1CCOCC1,2.66% (inactive)
11,CCn1c(CSc2nc(C)cc(C)n2)nnc1SCC(N)=O,-4.79% (inactive)
12,Cc1cc(O)c(NC(=O)c2ccc(C)c([N+](=O)[O-])c2)cc1C,-3.86% (inactive)
13,COc1ccc(CCC(=O)OCC(=O)Nc2ccc(C)c(S(=O)(=O)N(C)C)c2)cc1,1.53% (inactive)
14,NS(=O)(=O)c1ccc(N2C(=O)C3C4CC(C(Br)C4Br)C3C2=O)cc1 (configuration not stated),2.56% (inactive)
15,COc1ccc(-c2csc(Nc3ccccn3)n2)cc1,-12.9% (inactive)
16,O=C(O)CSc1nnc(-c2ccc3c(c2)OCO3)n1-c1ccccc1,-5.92% (inactive)
17,CCCOc1cc(C)c(S(=O)(=O)n2nnc3ccccc32)cc1C,-0.4% (inactive)
18,CC1c2nc3ccccc3n2C(CC(=O)NCCCN2CCOCC2)C(=O)N1Cc1ccccc1 (configuration not stated),6.33% (inactive)
19,Oc1ccc(-c2nncn2-c2ccccc2)cc1,-0.73% (inactive)

row,SMILES,inhibition
1,CCN(CC)S(=O)(=O)c1ccc(C)c(NC(=O)COc2ccc(Br)cc2Cl)c1,0.32% (inactive)
2,NC(=O)Nc1ccccc1C(=O)NCCc1ccccc1,-28.8% (inactive)
3,CCOc1ncccc1C(=O)OCc1cn2cc(Cl)ccc2n1,-9.01% (inactive)
4,CCc1cc(CNC(=O)CC2C(=O)NCCN2CC2CCCCC2)on1 (configuration not stated),6.89% (inactive)
5,Cc1ccc(CN2C(=O)N/C(=C/c3cc(C)n(-c4ccccn4)c3C)C2=O)cc1,-13.2% (inactive)
6,CCc1ccc(NC(=O)Nc2ccncc2)cc1,-10.4% (inactive)
7,Fc1ccc2[nH]c3c(N4CCN(Cc5ccc6c(c5)OCO6)CC4)ncnc3c2c1,45.1% (active)
8,Cc1cccc(-n2c(SCC(=O)Nc3cccc(S(=O)(=O)NC4=NCCCCC4)c3)nc3ccccc3c2=O)c1C,-1.66% (inactive)
9,Cc1ccc(-c2cn3cc(C)ccc3n2)cc1,94.3% (active)
10,C/C(=N/OC(=O)c1cccc(C(F)(F)F)c1)c1cnccn1,-6.55% (inactive)
11,CCOC(=O)CN/C=C(\C#N)c1ccc(F)cc1,1.52% (inactive)
12,Cc1cc(C)n(CCNC(=O)CC2C(=O)NCCN2Cc2ccc(C)o2)n1 (configuration not stated),4.76% (inactive)
13,CC(CC(=O)O)CC(=O)NNC(=O)c1cccc(Br)c1 (configuration not stated),-8.27% (inactive)
14,C/C(=N/NC(=O)C1COc2ccccc2O1)c1ccco1 (configuration not stated),-4.92% (inactive)
15,O=C(C1=C[C@H](c2coc3ccccc3c2=O)C[C@H](OCc2ccc(CO)cc2)O1)N1CCN(Cc2ccccc2)CC1,7.51% (inactive)
16,COc1ccc(C2CC(c3cccs3)=NN2c2nc(C)c(C(C)=O)s2)cc1OC (configuration not stated),34.5% (active)
17,Cc1ccc(C2=Nc3c(ccc4ccccc34)C(c3ccncc3)=NN2)cc1,66.7% (active)
18,Fc1ccc2[nH]c3c(N4CCSCC4)ncnc3c2c1,25.6% (inactive)
19,CC(=O)c1ccc(-c2nnc(CCC(=O)N(C)Cc3cnc4ccccn34)o2)s1,0.17% (inactive)

row,SMILES,inhibition
1,O=C(COC(=O)CCc1ccc(S(=O)(=O)N2CCOCC2)cc1)Nc1cccc(Cl)c1,-8.09% (inactive)
2,Cc1cc(N2CCN(Cc3ccc4c(c3)OCO4)CC2)n2ncnc2n1,6.31% (inactive)
3,O=C1CC(c2c(F)cccc2Cl)C(n2cncn2)C(O)=C1C1NCCc2ccccc21 (configuration not stated),-3.15% (inactive)
4,CCOC(=O)N1CCN(C(=O)C2CCN(c3ncnc4c3sc3cccc(F)c34)CC2)CC1,37.1% (active)
5,CSC(=S)N/N=C/c1c[nH]c2ccccc12,-6.4% (inactive)
6,O=C(CC1SC(=Nc2ccccc2F)N(CCN2CCOCC2)C1=O)Nc1ccc(F)cc1F (configuration not stated),2.14% (inactive)
7,N/C(=N\OC(=O)Cc1ccccc1[N+](=O)[O-])c1ccc(Br)cc1,0.32% (inactive)
8,CCC(C)Sc1nnc(-c2c[nH]c3ccccc23)n1CCOC (configuration not stated),3.54% (inactive)
9,Cc1ccc(C(=O)Cn2cccn2)cc1,-6.86% (inactive)
10,O=C(CN1C(=O)c2ccccc2S1(=O)=O)N1CCc2ccccc21,61.3% (active)
11,CCCNC(=O)c1c(N)n(-c2ccc(S(N)(=O)=O)cc2)c2nc3ccccc3nc12,-1.16% (inactive)
12,CCc1ccc2oc(-c3ccc(N)cc3)nc2c1,34.5% (active)
13,CCC(=O)Nc1ccccc1N1CCN(S(C)(=O)=O)CC1,2.52% (inactive)
14,C=CCN1C(=O)C(Cc2ccc(OCC)cc2)SC1=Nc1ccc(C(=O)O)cc1 (configuration not stated),11.1% (inactive)
15,Cn1cccc1-c1nc2ccccc2n1C,-1.19% (inactive)
16,Cn1c(-c2ccco2)nc2cc3ccccc3cc21,36.6% (active)
17,S=C(NCCc1ccccc1)N1CCn2cccc2C1c1ccncc1 (configuration not stated),21.8% (inactive)
18,Cc1cccc(C(=O)Nc2ccc3c(c2)C(=O)N(CC(C)C)C3=O)c1,-24.8% (inactive)
19,COCCNC(=S)N1CCC(NC(=O)C23CC4CC(CC(C4)C2)C3)CC1,-0.94% (inactive)
